Test results taken from the supplement of paper PMC13380429.

System: Vero E6 infected with SARS-CoV-2
Assay: inhibition of SARS-CoV-2 cytopathic effect; higher = more antiviral protection, active = above 15
Conditions: 48 h

Row | Structure (SMILES) | inhibition of SARS-CoV-2 cytopathic effect (1 nM) | inhibition of SARS-CoV-2 cytopathic effect (8.33 nM) | inhibition of SARS-CoV-2 cytopathic effect (100 nM) | inhibition of SARS-CoV-2 cytopathic effect (833.33 nM) | inhibition of SARS-CoV-2 cytopathic effect (10000 nM)
1 | CC(C)[C@@]1(NC(=O)[C@@H]2C[C@@H]3c4cccc5[nH]cc(c45)C[C@H]3N(C)C2)O[C@@]2(O)[C@@H]3CCCN3C(=O)[C@H](Cc3ccccc3)N2C1=O [dihydroergocristine] | 3.37% (inactive) | -0.59% (inactive) | 0.24% (inactive) | -1.73% (inactive) | -1.9% (inactive)
2 | CCO[C@H]1O[C@@H]2O[C@@]3(C)CC[C@H]4[C@H](C)CC[C@@H]([C@H]1C)[C@@]24OO3 [artemotil] | -0.58% (inactive) | -2.88% (inactive) | 1.56% (inactive) | 0.29% (inactive) | 1.11% (inactive)
3 | Oc1ccnc2cc(Cl)ccc12 [chloroxoquinoline] | -2.22% (inactive) | 0.71% (inactive) | 0.09% (inactive) | -0.05% (inactive) | 1.04% (inactive)
4 | CCCC(CCC)C(=O)NCC(N)=O [valrocemide] | 0.41% (inactive) | 1.83% (inactive) | 2.6% (inactive) | 0.66% (inactive) | 3.56% (inactive)
5 | C[C@@H]1CN(CC(=O)Nc2ccc3c(c2)Cc2cccc(-c4cc(=O)cc(N5CCOCC5)o4)c2S3)C[C@H](C)O1 | -2.04% (inactive) | 0.24% (inactive) | 2.16% (inactive) | 2.87% (inactive) | 35.7% (active)
6 | C/C=C(/C)C(=O)O[C@H]1[C@H](OC(C)=O)[C@@]2(CO)C(CC1(C)C)C1=CCC3[C@@]4(C)CCC(O[C@@H]5O[C@H](C(=O)O)[C@@H](O[C@@H]6O[C@H](CO)[C@@H](O)[C@H](O)[C@H]6O)[C@H](O)[C@H]5O[C@@H]5O[C@H](CO)[C@@H](O)[C@H](O)[C@H]5O)[C@](C)(CO)C4CC[C@@]3(C)[C@]1(C)C[C@H]2O.C/C=C(\C)C(=O)O[C@H]1[C@H](OC(C)=O)[C@@]2(CO)C(CC1(C)C)C1=CCC3[C@@]4(C)CCC(O[C@@H]5O[C@H](C(=O)O)[C@@H](O[C@@H]6O[C@H](CO)[C@@H](O)[C@H](O)[C@H]6O)[C@H](O)[C@H]5O[C@@H]5O[C@H](CO)[C@@H](O)[C@H](O)[C@H]5O)[C@](C)(CO)C4CC[C@@]3(C)[C@]1(C)C[C@H]2O (stereo not given in full) [escin] | -2.05% (inactive) | -1.77% (inactive) | -0.38% (inactive) | -4.84% (inactive) | -27.8% (inactive)
7 | O=Nc1c(O)[nH]c2c(Cl)c(Cl)ccc12 | -0.18% (inactive) | -0.08% (inactive) | -2.11% (inactive) | -0.54% (inactive) | -3.64% (inactive)
8 | CCCCCS(=O)(=O)CCCCCCCCCCn1c(-c2ccc(O)cc2)c(C)c2cc(O)ccc21 | 1.18% (inactive) | -2.92% (inactive) | -0.42% (inactive) | -1.6% (inactive) | -5.93% (inactive)
9 | CCC1(C)CC(=O)NC(=O)C1 [bemegride] | -1.73% (inactive) | -2.18% (inactive) | -2.05% (inactive) | 1.29% (inactive) | -2.8% (inactive)
